Results on 64 compounds are retold here after ChEMBL document CHEMBL3988442, “University of Dundee, Small-Polar-MMV Screening Library” (2021).

Among all 48,000 compounds or so, about 13,000 (27%) showed an effect of 50% or more. The list shows a part of the results.

The test system of the test is Wolbachia pipientis. Put plainly: Anti-Wolbachia Cell-Based Screen. As to conditions: 5 µM. Also noted: scale not given: in the data most compounds retested in dose-response had high values. The format is functional.
On to `COc1ccc(C(C)N(C)Cc2c(C(C)C)[nH]c3ncccc23)cc1` (centres undefined), for which the “Percent Effect” value is reported as 47.71%.

With `COc1ccc(CC(=O)N2CCCC2Cn2cc(C)cn2)cc1OC` (centres undefined), the “Percent Effect” value is 112.4%.

For the compound `CCc1cccc(CC)c1NC(=O)c1ccccc1N(C)S(C)(=O)=O`, the “Percent Effect” value was found to be 109.8%.

In the case of `COc1ccccc1CN1C(=O)O[C@@H]2CN(S(=O)(=O)N(C)C)C[C@@H]21`, the “Percent Effect” value is on record as -2.255%.

`CCNC(=O)Cc1ccc(-c2cccc3c2CCNC3)cc1`: the “Percent Effect” value was 110.7%.

For the compound `O=C1CN(C(=O)C2CCCCC2)CC(O)CN1Cc1ccc(Cl)cc1` (centres undefined), the “Percent Effect” value was 110.4%.

Turning to `CCC(CC)(CCCNC(=O)c1c(C)noc1C)C1OCCO1`, the “Percent Effect” value is listed as -3.207%.

Turning to `COCc1ncn2c1CN(C(=O)c1ccc[nH]1)CC2`, the “Percent Effect” value was found to be 111%.

As for `Cc1n[nH]c2ncc(CNC3CCCN(c4ncccn4)C3)cc12.Cl` (centres undefined), the “Percent Effect” value is reported as -16.46%.

As to `COc1cccc(OC)c1-c1ccnc2cc(CC(=O)NC3CC3)nn12`, the “Percent Effect” value was 130.6%.

In the case of `CN1CC(=O)N(c2cccnc2)CC12CCN(C(=O)c1cccnc1)C2.O=C(O)C(F)(F)F.O=C(O)C(F)(F)F` (centres undefined), the “Percent Effect” value was -6.437%.

Regarding `N#CCCCS(=O)(=O)N1CCC(CSc2ccccc2)C1` (centres undefined), the “Percent Effect” value is -3.001%.

As for `COc1ccc(OCc2nc(C(=O)N3CC[C@H](O)[C@@H](O)C3)co2)cc1`, the “Percent Effect” value is -2.37%.

On to `CCS(=O)(=O)NCCN1CCc2ccc(F)cc2C1C` (centres undefined), for which the “Percent Effect” value is -17.56%.

Take `COc1cc(CCC(C)O)c(OC)c2c1OCO2` (centres undefined): the “Percent Effect” value was 17.45%.

Take `Cc1nc2cc(C3CCN(Cc4ccccc4F)C3)nn2c(O)c1C` (centres undefined): the “Percent Effect” value came out at 92.44%.

In the case of `CNc1nc(C(=O)N2CCCC(c3nccn3CC3CCC3)C2)cs1` (centres undefined), the “Percent Effect” value came out at 4.458%.

On to `Cc1ncc(CN(C)C(=O)Nc2cccc(CN3CCOC3=O)c2)s1`, for which the “Percent Effect” value was 6.587%.

Regarding `CN(C)C(=O)CO[C@H]1CN(Cc2ccc3c(c2)OCO3)[C@@H]2COC[C@H]12.O=C(O)C(F)(F)F`, the “Percent Effect” value was determined as 108%.

Consider `Cn1ncc2c(=O)[nH]c(CN(Cc3ccco3)C3CCCC3)nc21`, for which the “Percent Effect” value is on record as 8.263%.

As to `O=C1CCCN1CC1CN(C(=O)C2CCOCC2)Cc2nccn2C1` (centres undefined), the “Percent Effect” value is -10.76%.

Consider `CCC1CN(C(=O)c2cncc(C)c2)CCC(=O)N1Cc1ccccc1` (centres undefined), for which the “Percent Effect” value is -10.11%.

With `Cc1c(C(C)NCC2CCCC2)cnn1-c1ccc(F)cc1F` (centres undefined), the “Percent Effect” value came out at 0.5195%.

Consider `CN(C)CCNC(=O)Nc1cccc(C[S+]([O-])Cc2ccccc2)c1` (centres undefined), for which the “Percent Effect” value amounted to -3.662%.

As to `COc1ccc(CNC(Cn2cncn2)c2ccccc2)cc1C` (centres undefined), the “Percent Effect” value is listed as -2.513%.

Consider `CN(CCc1cn[nH]c1)C(=O)C1CC(=O)N(Cc2cccnc2)C1` (centres undefined), for which the “Percent Effect” value worked out at 1.356%.

As for `CC(CCN1CCCC1=O)NCc1cnc(C2CCC2)s1` (centres undefined), the “Percent Effect” value is recorded as 5.748%.

For the compound `Cc1nnc2n1CCN(CCC(=O)Nc1sccc1C#N)C2`, the “Percent Effect” value was 5.791%.

For the compound `Cc1n[nH]cc1CNC1CCN(c2cccc(C(F)(F)F)c2)CC1`, the “Percent Effect” value was determined as -2.63%.

`CCn1ccnc1CN(C)Cc1nc(CCC(C)C)no1`: the “Percent Effect” value turned out to be -3.993%.

As for `COc1c(NS(=O)(=O)c2ccc(F)c(C)c2)c(C)nn1C`, the “Percent Effect” value is given as 6.685%.

For the compound `Cc1cc(C)nc(Nc2cccc(C3CCCN(S(C)(=O)=O)C3)n2)n1` (centres undefined), the “Percent Effect” value was 85.5%.

Take `COc1ccnc(N2CCN(C(=O)c3cscn3)CC2)n1`: the “Percent Effect” value is 2.321%.

As to `Cn1cc(C(=O)NC2CCCC2)c(-c2cccnc2)n1`, the “Percent Effect” value is on record as 1.647%.

`COc1cc(CN(C)C(=O)NCc2cccc3c2OCO3)ccc1SC`: the “Percent Effect” value is on record as -31.12%.

For the compound `COc1cccc(N2CCC(N3C[C@@H](NC(C)=O)[C@H](C(C)C)C3)CC2)c1`, the “Percent Effect” value is 4.736%.

Regarding `Cc1ccc([C@@H]2CN(S(=O)(=O)N(C)C)C[C@H]2N(C)C)cc1`, the “Percent Effect” value was 0.6697%.

As for `CC(=O)N1CCO[C@@H]2CN(C(=O)c3ccc4ncccc4c3)CC[C@@H]2C1.O=C(O)C(F)(F)F`, the “Percent Effect” value was determined as -0.4432%.

In the case of `NC(=O)CN(C(=O)c1c[nH]c2ncccc12)C1CCCC1`, the “Percent Effect” value was -3.753%.

Take `COc1cccc(C(=O)N2CCN(C(=O)CCCn3ccnc3)CC2)c1`: the “Percent Effect” value is listed as -1.45%.

Turning to `COCC1CN(C(=O)c2ccccn2)Cc2nccn2C1` (centres undefined), the “Percent Effect” value was 101.9%.

On to `Cc1cccc(C(=O)N2CC(C(=O)NCC3CC3)C3(CCOCC3)C2)n1.O=C(O)C(F)(F)F` (centres undefined), for which the “Percent Effect” value is -7.832%.

As to `CN1CCCCC1Cc1nc2c(cc1C(N)=O)CCC2` (centres undefined), the “Percent Effect” value was -3.187%.

Turning to `O=S(=O)(c1cccc(F)c1)N1C[C@@H]2COC[C@]2(COCC2CC2)C1`, the “Percent Effect” value stood at -1.949%.

In the case of `COc1c(CNCc2cccc(Cn3ccnc3)c2)c(C)nn1C`, the “Percent Effect” value turned out to be -8.562%.

In the case of `CN(C)C(=O)c1n[nH]c2c1CN(CC1CCCCC1)C2.O=C(O)C(F)(F)F.O=C(O)C(F)(F)F`, the “Percent Effect” value worked out at 93.81%.

`COc1ccc2c(ccn2CCC(=O)Nc2nc[nH]n2)c1`: the “Percent Effect” value was found to be 112.1%.

For the compound `O=C(Nc1nccs1)NC1CCOc2ccccc21` (centres undefined), the “Percent Effect” value is given as 5.946%.

Regarding `Cc1cc(Cl)ccc1NCc1cnn(C2CCS(=O)(=O)C2)c1` (centres undefined), the “Percent Effect” value is given as 23.97%.

Consider `O=C(Nc1nccs1)N1CCCC(N2CCNC2=O)C1` (centres undefined), for which the “Percent Effect” value was -14.98%.

Regarding `COc1cccc2cc(CNCc3ccc(N4CCCC4)nc3)oc12`, the “Percent Effect” value is recorded as 106.9%.

Take `CC(C)C(=O)N1CCCC(c2cncc(Oc3cccnc3)n2)C1` (centres undefined): the “Percent Effect” value is 130.5%.

For `CC(C)Oc1ccccc1CNC(=O)N(C)C(C)CS(C)(=O)=O` (centres undefined), the “Percent Effect” value is listed as -10.62%.

Take `CN(CCn1cccn1)c1cc(C(F)(F)F)nc(-c2cccnc2)n1`: the “Percent Effect” value is reported as -9%.

As to `CN1CCCC(c2cncc(C(=O)NCc3ccccc3Cl)n2)C1.O=CO` (centres undefined), the “Percent Effect” value is 120.9%.

With `CCn1nc(CC(C)C)cc1C(=O)N1C[C@H](O)[C@@H](N2CCCCC2)C1`, the “Percent Effect” value was -3.036%.

On to `CC(C)Cc1ncc2c(n1)CN(c1nccc(N(C)C)n1)C2`, for which the “Percent Effect” value is -11.83%.

For `Cc1cccc(OC2CCN(c3nc(N)nc4[nH]cnc34)CC2)c1`, the “Percent Effect” value is reported as -26.6%.

`CC(C)CCCNC(=O)Nc1ccc(C(N)=O)c(Cl)c1`: the “Percent Effect” value turned out to be 114.9%.

For `CC(NC(=O)NC1CCN(Cc2ccncc2)CC1)c1cccc(F)c1` (centres undefined), the “Percent Effect” value was 10.76%.

Consider `O=C(c1cncc(Br)c1)N1CCC(O)(Cn2ccc3ccncc32)CC1`, for which the “Percent Effect” value was -1.363%.

For `CC(C)c1nc2n(n1)CC(Nc1ncnc3ccccc13)CC2` (centres undefined), the “Percent Effect” value is listed as -42.74%.

In the case of `CC(C)N1CCOCC2(CN(Cc3cccs3)CCO2)C1.O=C(O)C(F)(F)F.O=C(O)C(F)(F)F` (centres undefined), the “Percent Effect” value is on record as 7.639%.

Consider `Cc1ccsc1CN(C)Cc1nc2c(cnn2C)c(=O)[nH]1`, for which the “Percent Effect” value came out at 5.162%.
